Reference: article PMC7862700, “An all-to-all approach to the identification of sequence-specific readers for epigenetic DNA modifications on cytosine”

Columns and labels:
Assay in all cases: DAPPL (digital affinity profiling via proximity ligation, sequencing); 10 mM Tris-HCl pH 7.5, 50 mM NaCl, 1 mM DTT, 4% glycerol, room temperature, 30 min; GST-TFs on glutathione beads, 16-mer random dsDNA library, 0.1% formaldehyde crosslink after washing; high values mean tight binding
FEV = biological target: T1, FEV (Homo sapiens, UniProt Q99581 1-238); details: protein: recombinant; tags: N-terminal GST; dsDNA, one strand shown
T1 sequence: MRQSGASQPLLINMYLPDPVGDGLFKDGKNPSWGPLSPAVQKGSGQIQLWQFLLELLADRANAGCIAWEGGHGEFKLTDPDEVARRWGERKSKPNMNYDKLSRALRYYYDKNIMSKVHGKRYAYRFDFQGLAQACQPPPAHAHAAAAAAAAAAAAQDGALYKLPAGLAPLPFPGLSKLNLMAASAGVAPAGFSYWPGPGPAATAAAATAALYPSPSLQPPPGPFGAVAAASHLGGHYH
Method in brief: (§1)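 A tag-only sample was pooled with DNA-barcoded human transcription factors that had been expressed in yeast as GST fusions and captured on glutathione beads. The pools were incubated for 30 min at room temperature with 200 nmole of a random double-stranded 16-mer DNA library in Tris/NaCl/DTT/glycerol buffer, then washed, crosslinked with 0.1% formaldehyde, proximity-ligated (BsaI/T4 ligase, 1 h, 37 °C), PCR-amplified and sequenced on an Illumina NextSeq500. Binding signal is each hexamer's read frequency for a factor divided by its frequency for the tag-only sample.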

ETV5 = ETV5 (Homo sapiens, UniProt P41161 1-510); details: protein: recombinant; tags: N-terminal GST; dsDNA, one strand shown
Sequence of ETV5 (P41161 whole entry): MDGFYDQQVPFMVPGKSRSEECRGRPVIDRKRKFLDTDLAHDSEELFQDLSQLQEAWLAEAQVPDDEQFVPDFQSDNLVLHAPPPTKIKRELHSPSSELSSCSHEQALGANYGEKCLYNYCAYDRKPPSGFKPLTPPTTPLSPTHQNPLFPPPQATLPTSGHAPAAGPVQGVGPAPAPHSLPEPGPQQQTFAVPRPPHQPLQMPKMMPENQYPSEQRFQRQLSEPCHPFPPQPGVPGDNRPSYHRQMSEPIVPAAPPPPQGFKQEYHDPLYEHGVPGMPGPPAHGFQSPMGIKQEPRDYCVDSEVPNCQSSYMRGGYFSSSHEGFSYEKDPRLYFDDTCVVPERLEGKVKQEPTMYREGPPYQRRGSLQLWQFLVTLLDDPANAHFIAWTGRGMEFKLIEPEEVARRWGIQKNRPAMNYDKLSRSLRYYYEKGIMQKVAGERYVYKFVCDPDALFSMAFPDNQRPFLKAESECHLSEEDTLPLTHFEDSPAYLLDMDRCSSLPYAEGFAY
Method in brief: as §1

HSF1 = HSF1 (Homo sapiens, UniProt Q00613 1-529); details: protein: recombinant; tags: N-terminal GST; chain copies: 3; dsDNA, one strand shown
Sequence of HSF1 (Q00613 whole entry): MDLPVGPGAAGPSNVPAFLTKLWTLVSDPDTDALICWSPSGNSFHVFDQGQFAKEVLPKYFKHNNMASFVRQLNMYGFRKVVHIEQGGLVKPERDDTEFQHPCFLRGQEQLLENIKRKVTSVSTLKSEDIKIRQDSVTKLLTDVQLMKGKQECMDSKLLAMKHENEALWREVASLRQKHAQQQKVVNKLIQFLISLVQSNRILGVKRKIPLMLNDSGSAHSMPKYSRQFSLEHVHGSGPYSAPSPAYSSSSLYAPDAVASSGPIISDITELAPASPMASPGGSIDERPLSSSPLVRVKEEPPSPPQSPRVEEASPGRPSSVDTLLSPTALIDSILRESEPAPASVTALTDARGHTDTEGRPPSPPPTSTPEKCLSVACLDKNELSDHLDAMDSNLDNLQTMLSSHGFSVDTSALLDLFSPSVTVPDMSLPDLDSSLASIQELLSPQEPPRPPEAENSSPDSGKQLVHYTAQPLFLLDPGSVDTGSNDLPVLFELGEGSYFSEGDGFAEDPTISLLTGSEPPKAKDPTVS
Method in brief: as §1

SPIC = biological target: T2, SPIC (Homo sapiens, UniProt Q8N5J4 1-248); details: protein: recombinant; tags: N-terminal GST; dsDNA, one strand shown
T2 sequence: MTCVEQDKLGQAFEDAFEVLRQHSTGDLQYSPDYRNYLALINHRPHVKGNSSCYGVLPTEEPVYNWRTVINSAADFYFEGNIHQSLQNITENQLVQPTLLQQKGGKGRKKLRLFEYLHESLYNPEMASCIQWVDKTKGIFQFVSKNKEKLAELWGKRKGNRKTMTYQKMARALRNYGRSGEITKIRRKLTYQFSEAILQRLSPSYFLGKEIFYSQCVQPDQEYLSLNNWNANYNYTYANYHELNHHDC
Method in brief: as §1

ELF4 = ELF4 (Homo sapiens, UniProt Q99607 1-663); details: protein: recombinant; tags: N-terminal GST; dsDNA, one strand shown
Sequence of ELF4 (Q99607 whole entry): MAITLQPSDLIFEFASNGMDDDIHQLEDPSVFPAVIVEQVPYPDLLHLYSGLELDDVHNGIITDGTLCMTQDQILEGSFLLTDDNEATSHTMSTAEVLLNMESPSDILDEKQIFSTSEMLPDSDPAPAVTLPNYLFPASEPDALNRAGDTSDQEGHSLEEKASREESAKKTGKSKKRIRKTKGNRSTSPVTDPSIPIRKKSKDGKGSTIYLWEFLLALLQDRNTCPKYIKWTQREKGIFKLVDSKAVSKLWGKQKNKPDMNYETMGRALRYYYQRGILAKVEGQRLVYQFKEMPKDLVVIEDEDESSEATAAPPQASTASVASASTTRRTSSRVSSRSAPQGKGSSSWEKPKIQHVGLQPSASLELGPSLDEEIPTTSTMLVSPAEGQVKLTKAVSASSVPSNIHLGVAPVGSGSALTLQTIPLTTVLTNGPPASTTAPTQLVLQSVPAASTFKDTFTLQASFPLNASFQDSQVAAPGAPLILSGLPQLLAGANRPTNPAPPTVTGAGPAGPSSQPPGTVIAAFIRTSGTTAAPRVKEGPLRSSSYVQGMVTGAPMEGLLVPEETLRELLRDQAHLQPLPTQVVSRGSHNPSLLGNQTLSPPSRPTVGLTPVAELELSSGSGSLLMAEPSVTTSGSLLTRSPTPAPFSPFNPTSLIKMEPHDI
Method in brief: as §1

ELK4 = biological target: T3, ELK4 (Homo sapiens, UniProt P28324-2 1-405); details: protein: recombinant; tags: N-terminal GST; dsDNA, one strand shown
T3 sequence: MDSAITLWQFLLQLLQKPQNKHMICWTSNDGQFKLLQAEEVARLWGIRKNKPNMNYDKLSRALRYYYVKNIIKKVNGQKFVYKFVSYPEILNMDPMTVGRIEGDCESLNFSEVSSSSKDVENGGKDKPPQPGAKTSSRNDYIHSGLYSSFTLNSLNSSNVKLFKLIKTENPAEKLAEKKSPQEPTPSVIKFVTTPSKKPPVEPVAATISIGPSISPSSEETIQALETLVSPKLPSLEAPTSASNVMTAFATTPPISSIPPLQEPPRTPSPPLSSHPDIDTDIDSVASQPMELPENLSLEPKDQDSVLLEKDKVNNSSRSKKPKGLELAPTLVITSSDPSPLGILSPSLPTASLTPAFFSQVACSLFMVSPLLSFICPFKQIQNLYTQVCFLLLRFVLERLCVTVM
Method in brief: as §1

ETV2 = biological target: T4, ETV2 (Homo sapiens, UniProt O00321 1-342); details: protein: recombinant; tags: N-terminal GST; dsDNA, one strand shown
T4 sequence: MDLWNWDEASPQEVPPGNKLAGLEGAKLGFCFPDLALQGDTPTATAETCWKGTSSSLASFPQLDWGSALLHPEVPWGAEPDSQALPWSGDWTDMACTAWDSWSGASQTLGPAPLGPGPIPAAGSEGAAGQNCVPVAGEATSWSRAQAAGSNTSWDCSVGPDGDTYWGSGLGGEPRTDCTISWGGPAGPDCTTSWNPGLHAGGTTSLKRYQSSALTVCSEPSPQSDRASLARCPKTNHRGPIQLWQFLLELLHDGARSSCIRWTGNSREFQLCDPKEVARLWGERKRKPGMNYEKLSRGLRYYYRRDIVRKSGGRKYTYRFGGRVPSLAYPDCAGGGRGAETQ
Method in brief: as §1

ELF3 = biological target: T5, ELF3 (Homo sapiens, UniProt P78545 1-371); details: protein: recombinant; tags: N-terminal GST; dsDNA, one strand shown
T5 sequence: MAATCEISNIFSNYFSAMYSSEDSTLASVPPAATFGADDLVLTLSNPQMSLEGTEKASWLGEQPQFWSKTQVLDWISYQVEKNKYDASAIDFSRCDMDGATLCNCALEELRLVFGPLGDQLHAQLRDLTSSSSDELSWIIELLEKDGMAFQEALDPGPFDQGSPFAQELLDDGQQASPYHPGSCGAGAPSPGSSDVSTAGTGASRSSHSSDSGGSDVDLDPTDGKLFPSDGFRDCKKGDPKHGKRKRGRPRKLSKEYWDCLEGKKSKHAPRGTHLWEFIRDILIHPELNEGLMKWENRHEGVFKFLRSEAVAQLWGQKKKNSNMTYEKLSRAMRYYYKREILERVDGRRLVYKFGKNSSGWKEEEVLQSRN
Method in brief: as §1

CRX = CRX (Homo sapiens, UniProt O43186 1-299); details: protein: recombinant; tags: N-terminal GST; dsDNA, one strand shown
Sequence of CRX (O43186 whole entry): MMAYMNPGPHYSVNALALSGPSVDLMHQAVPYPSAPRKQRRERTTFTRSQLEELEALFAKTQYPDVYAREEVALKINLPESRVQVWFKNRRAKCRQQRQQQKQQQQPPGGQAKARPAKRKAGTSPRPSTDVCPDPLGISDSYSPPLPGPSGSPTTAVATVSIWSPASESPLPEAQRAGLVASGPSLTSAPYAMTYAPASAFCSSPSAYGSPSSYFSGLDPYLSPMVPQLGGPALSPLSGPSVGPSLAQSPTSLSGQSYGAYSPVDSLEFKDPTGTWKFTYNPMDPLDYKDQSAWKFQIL
Method in brief: as §1

ETV1 = ETV1 (Homo sapiens, UniProt P50549 1-477); details: protein: recombinant; tags: N-terminal GST; dsDNA, one strand shown
Sequence of ETV1 (P50549 whole entry): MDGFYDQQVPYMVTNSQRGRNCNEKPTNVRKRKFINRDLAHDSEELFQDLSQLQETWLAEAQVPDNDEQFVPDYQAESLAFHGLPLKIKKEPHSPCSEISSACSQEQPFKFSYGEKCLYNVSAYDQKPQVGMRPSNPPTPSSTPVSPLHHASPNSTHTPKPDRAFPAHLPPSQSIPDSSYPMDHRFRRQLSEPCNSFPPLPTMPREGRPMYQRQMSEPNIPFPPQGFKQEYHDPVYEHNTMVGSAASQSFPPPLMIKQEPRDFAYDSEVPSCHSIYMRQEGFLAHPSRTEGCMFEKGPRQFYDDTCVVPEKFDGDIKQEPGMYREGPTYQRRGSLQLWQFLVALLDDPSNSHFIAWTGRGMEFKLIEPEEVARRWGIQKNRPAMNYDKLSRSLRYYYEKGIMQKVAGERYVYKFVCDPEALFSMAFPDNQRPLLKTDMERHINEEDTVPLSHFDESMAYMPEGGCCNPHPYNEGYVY
Method in brief: as §1

ERF = biological target: T6, ERF (Homo sapiens, UniProt P50548 1-548); details: protein: recombinant; tags: N-terminal GST; dsDNA, one strand shown
T6 sequence: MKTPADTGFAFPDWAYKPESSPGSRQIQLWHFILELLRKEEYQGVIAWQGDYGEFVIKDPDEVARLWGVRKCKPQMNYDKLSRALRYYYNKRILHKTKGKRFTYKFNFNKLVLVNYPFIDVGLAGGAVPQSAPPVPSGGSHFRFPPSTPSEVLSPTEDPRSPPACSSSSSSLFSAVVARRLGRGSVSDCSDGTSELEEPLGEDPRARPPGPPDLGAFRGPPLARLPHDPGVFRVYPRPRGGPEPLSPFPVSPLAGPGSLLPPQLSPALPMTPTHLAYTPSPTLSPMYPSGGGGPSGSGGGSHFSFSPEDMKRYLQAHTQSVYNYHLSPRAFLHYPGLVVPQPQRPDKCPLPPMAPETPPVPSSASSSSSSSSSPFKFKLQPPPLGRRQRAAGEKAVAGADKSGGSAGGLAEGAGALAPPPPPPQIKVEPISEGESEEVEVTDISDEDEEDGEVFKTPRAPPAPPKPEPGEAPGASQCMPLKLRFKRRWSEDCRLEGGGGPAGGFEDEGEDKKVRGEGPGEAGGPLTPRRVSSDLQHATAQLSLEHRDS
Method in brief: as §1

ETV3L = biological target: T7, ETV3L (Homo sapiens, UniProt Q6ZN32 1-361); details: protein: recombinant; tags: N-terminal GST; dsDNA, one strand shown
T7 sequence: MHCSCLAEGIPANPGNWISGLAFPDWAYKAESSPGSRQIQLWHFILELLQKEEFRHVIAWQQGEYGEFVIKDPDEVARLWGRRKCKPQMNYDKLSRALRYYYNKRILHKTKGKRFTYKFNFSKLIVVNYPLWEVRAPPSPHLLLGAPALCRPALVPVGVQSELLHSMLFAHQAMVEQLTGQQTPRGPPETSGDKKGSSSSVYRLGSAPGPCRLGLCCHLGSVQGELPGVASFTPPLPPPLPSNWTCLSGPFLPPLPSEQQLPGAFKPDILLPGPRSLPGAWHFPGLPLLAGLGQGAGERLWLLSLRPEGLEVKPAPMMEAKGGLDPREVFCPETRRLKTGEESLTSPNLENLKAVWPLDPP
Method in brief: as §1

ETS2 = biological target: T8, ETS2 (Homo sapiens, UniProt P15036 1-469); details: protein: recombinant; tags: N-terminal GST; dsDNA, one strand shown
T8 sequence: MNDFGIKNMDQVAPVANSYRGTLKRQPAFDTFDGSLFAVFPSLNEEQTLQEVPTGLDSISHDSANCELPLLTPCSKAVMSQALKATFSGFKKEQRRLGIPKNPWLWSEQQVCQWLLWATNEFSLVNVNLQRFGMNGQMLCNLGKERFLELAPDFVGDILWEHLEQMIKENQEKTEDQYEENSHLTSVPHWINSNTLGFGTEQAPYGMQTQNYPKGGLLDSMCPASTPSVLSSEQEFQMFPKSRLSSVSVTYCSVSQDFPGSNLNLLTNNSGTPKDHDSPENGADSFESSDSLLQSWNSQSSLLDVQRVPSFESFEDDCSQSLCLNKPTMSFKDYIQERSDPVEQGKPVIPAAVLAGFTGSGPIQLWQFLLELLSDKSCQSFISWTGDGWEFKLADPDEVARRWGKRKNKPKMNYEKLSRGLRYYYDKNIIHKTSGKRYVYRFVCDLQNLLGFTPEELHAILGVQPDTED
Method in brief: as §1

SPDEF = biological target: T9, SPDEF (Homo sapiens, UniProt O95238 1-335); details: protein: recombinant; tags: N-terminal GST; dsDNA, one strand shown
T9 sequence: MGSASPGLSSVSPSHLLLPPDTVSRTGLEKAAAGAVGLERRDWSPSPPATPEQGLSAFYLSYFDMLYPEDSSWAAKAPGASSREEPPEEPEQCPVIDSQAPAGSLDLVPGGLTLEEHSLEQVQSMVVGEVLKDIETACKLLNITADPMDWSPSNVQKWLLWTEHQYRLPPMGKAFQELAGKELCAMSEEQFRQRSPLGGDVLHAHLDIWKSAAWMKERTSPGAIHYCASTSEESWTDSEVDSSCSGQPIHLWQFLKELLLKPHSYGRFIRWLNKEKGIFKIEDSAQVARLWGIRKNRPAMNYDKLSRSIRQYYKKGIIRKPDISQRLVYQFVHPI
Method in brief: as §1

ETV7 = biological target: T10, ETV7 (Homo sapiens, UniProt Q9Y603 1-341); details: protein: recombinant; tags: N-terminal GST; dsDNA, one strand shown
T10 sequence: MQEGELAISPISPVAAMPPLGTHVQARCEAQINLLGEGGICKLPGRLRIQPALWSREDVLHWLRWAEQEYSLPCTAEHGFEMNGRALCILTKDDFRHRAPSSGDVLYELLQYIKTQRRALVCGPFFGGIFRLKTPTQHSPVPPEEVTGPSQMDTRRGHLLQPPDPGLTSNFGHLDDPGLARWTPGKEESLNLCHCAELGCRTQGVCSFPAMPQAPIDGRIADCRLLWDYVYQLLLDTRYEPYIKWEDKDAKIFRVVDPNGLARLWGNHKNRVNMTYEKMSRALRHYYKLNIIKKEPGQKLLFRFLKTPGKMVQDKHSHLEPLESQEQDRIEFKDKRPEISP
Method in brief: as §1

ELF5 = biological target: T11, ELF5 (Homo sapiens, UniProt Q9UKW6-2 1-255); details: protein: recombinant; tags: N-terminal GST; dsDNA, one strand shown
T11 sequence: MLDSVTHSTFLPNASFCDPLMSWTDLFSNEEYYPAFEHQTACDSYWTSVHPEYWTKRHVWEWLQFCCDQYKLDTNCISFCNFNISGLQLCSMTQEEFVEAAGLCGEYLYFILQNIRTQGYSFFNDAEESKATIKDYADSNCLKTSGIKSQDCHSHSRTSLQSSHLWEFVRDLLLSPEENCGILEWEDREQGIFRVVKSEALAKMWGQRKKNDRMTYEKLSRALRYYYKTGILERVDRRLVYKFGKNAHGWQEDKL
Method in brief: as §1

ETV3 = biological target: T12, ETV3 (Homo sapiens, UniProt P41162-2 1-143); details: protein: recombinant; tags: N-terminal GST; dsDNA, one strand shown
T12 sequence: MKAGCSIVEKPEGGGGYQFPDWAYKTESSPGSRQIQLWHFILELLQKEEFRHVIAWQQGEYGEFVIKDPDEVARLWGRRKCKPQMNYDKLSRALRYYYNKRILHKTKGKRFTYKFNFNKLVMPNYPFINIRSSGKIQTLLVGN
Method in brief: as §1

ETV6 = ETV6 (Homo sapiens, UniProt P41212 1-452); details: protein: recombinant; tags: N-terminal GST; dsDNA, one strand shown
Sequence of ETV6 (P41212 whole entry): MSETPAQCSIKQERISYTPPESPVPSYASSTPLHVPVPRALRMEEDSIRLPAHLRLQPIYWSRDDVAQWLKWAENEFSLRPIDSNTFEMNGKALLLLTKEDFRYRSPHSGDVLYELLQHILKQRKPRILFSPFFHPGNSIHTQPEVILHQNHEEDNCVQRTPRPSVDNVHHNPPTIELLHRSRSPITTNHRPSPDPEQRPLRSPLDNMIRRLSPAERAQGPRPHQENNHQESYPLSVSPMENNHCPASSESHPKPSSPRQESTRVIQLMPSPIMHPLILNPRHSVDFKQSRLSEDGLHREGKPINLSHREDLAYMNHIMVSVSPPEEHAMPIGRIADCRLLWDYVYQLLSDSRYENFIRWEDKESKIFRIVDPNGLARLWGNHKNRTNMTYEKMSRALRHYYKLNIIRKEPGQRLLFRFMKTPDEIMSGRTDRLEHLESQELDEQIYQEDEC
Method in brief: as §1

Question: With ACCTTC as the sequence, how does the binding signal (FEV) read?
Answer: Its binding signal is 1.97 fold enrichment (6-mer frequency, TF over GST control).

Question: And the binding signal (ETV5)?
Answer: The binding signal was 1.96 fold enrichment (6-mer frequency, TF over GST control).

Question: What about the binding signal (HSF1) of the same sequence?
Answer: Its binding signal is 2.87 fold enrichment (6-mer frequency, TF over GST control).

Question: And the binding signal (SPIC)?
Answer: The binding signal was 1.66 fold enrichment (6-mer frequency, TF over GST control).

Question: What about the binding signal (ELF4) of the same sequence?
Answer: The binding signal was 2.06 fold enrichment (6-mer frequency, TF over GST control).

Question: And the binding signal (ELK4)?
Answer: The binding signal was 2.06 fold enrichment (6-mer frequency, TF over GST control).

Question: What about the binding signal (ETV2) of the same sequence?
Answer: Its binding signal is 1.71 fold enrichment (6-mer frequency, TF over GST control).

Question: What about the binding signal (ELF3) of the same sequence?
Answer: The binding signal was 1.95 fold enrichment (6-mer frequency, TF over GST control).

Question: And the binding signal (CRX)?
Answer: The binding signal was 1.88 fold enrichment (6-mer frequency, TF over GST control).

Question: What about the binding signal (ETV1) of the same sequence?
Answer: Its binding signal is 1.98 fold enrichment (6-mer frequency, TF over GST control).

Question: And the binding signal (ERF)?
Answer: The binding signal was 1.92 fold enrichment (6-mer frequency, TF over GST control).

Question: And the binding signal (ETV3L)?
Answer: Its binding signal is 1.75 fold enrichment (6-mer frequency, TF over GST control).

Question: And the binding signal (ETS2)?
Answer: Its binding signal is 1.89 fold enrichment (6-mer frequency, TF over GST control).

Question: And the binding signal (SPDEF)?
Answer: Its binding signal is 2.02 fold enrichment (6-mer frequency, TF over GST control).

Question: And the binding signal (ETV7)?
Answer: The binding signal was 1.79 fold enrichment (6-mer frequency, TF over GST control).

Question: And the binding signal (ELF5)?
Answer: The binding signal was 2.19 fold enrichment (6-mer frequency, TF over GST control).

Question: What about the binding signal (ETV3) of the same sequence?
Answer: The binding signal was 1.8 fold enrichment (6-mer frequency, TF over GST control).

Question: And the binding signal (ETV6)?
Answer: Its binding signal is 1.96 fold enrichment (6-mer frequency, TF over GST control).
